Experimental data reported in PubChem BioAssay (Tox21).
Results filed as inconclusive are left out. A call without a number means that no potency is given here. The source made the active and inactive calls. Unless noted, calls come from the whole dose curve; as a rule, active = well fitted curve in the direction sought with a large enough effect in the repeat runs; inconclusive = weak or mixed curves; inactive = no such curve, though single readings can be large; an effect the other way counts as inactive or inconclusive.

Assays:
[1] = qHTS assay for small molecules that induce genotoxicity in human embryonic kidney cells expressing luciferase-tagged ATAD5 (AID 651632); note: nearly all actives have a fitted effect of over 15% in size; note: potency is the fitted concentration of half-maximal effect
Outline: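 HEK293T cells carrying a luciferase reporter tagged to ATAD5 were exposed to compound or DMSO vehicle for 16 hr at 37C, 5% CO2. Amplite was added, and after 30 min at room temperature luciferase activity was read as a marker of ATAD5 induction.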

[2] = qHTS assay for small molecules that induce genotoxicity in human embryonic kidney cells expressing luciferase-tagged ATAD5 - cell viability (AID 651634; calls by dose curve; note: nearly all actives have a fitted effect of over 25% in size; note: potency is the fitted concentration of half-maximal effect)
Outline: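 HEK293T cells expressing luciferase-tagged ATAD5 were exposed to compound or DMSO for 15.5 hr at 37C, 5% CO2. Viability was then read as live-cell protease activity by CellTiter-Fluor fluorescence after 30 min at 37C.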

[3] = qHTS assay for small molecule disruptors of the mitochondrial membrane potential - cell viability (AID 720634; calls by dose curve;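 note: human HepG2 liver cancer cells; nearly all actives have a fitted effect of over 20% in size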)
Outline: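 HepG2 cells seeded overnight at 37 C, then exposed to compound or DMSO for 1 hr at 37 C, 5% CO2. m-MPI dye added, then CellTiter-Glo for 30 min at room temperature; viability read as ATP luminescence.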

[4] = qHTS assay for small molecule disruptors of the mitochondrial membrane potential (AID 720635); note: potency is the fitted concentration of half-maximal effect
Outline: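 HepG2 cells exposed to compound 1 hr at 37C, then Mito-MPS dye 30 min. Ratio read of aggregate (540/590 nm) versus monomer (490/535 nm) fluorescence.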

[5] = qHTS assay to test for compound auto fluorescence at 590 nm (red) in HepG2 cells (AID 720674); note: potency is the fitted concentration of half-maximal effect
Outline: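 Fluorescence at 590 nm emission following 540 nm excitation was recorded from HepG2 wells one hour after compound transfer, with DMSO-only wells as vehicle and Rose Bengal sodium equivalency as the scale.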

[6] = qHTS assay to test for compound auto fluorescence at 535 nm (green) in HepG2 cells (AID 720675)
[7] = qHTS assay to test for compound auto fluorescence at 460 nm (blue) in HEK293 cells (AID 720678)
Outline: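 Triamterene serves as the blue fluorophore standard. Compound signal at 405/460 nm is read in HEK293 wells (2,000 cells, 10% dialyzed FBS) after overnight treatment at 37C.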

[8] = qHTS assay to test for compound auto fluorescence at 590 nm (red) in HEK293 cells (AID 720679); note: potency is the fitted concentration of half-maximal effect
Outline: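 We plated HEK293 cells in 10% dialyzed FBS medium, let them adhere for 4-5 hr, then added 23 nL compound. Overnight at 37C and 5% CO2 preceded fluorescence measurement at 540/590nm.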

[9] = qHTS assay to test for compound auto fluorescence at 535 nm (green) in HEK293 cells (AID 720680)
[10] = qHTS assay to test for compound auto fluorescence at 460 nm (blue) in HEK293 cell free culture (AID 720681)
Outline: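 Compounds were added to cell-free DMEM with 10% FBS and fluorescence read directly. The blue channel used 405 nm excitation and 460 nm emission, with triamterene as the reference fluorophore.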

[11] = qHTS assay to test for compound auto fluorescence at 535 nm (green) in HEK293 cell free culture (AID 720682)
Outline: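 DMEM + 10% FBS, cell-free; cpd or DMSO pinned in; Ex485/Em535 read; output as fluorescein-equivalent signal.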

[12] = qHTS assay to test for compound auto fluorescence at 590 nm (red) in HEK293 cell free culture (AID 720683); note: potency is the fitted concentration of half-maximal effect
Outline: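 Cell-free wells of DMEM with 10% FBS received compound, and intrinsic fluorescence was read at excitation/emission 540/590 nm. Values expressed as equivalence to Rose Bengal sodium.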

[13] = qHTS assay to test for compound auto fluorescence at 590 nm (red) in HepG2 cell free culture (AID 720684); note: potency is the fitted concentration of half-maximal effect
Outline: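 Compound was pinned into wells holding MEM with 10% FBS and no cells, and red fluorescence was read at Ex/Em 540/590 nm. Signal is expressed as auto fluorescence equivalency relative to Rose Bengal sodium.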

[14] = qHTS assay to test for compound auto fluorescence at 535 nm (green) in HepG2 cell free culture (AID 720686)
[15] = qHTS assay to test for compound auto fluorescence at 460 nm (blue) in HepG2 cells (AID 720687)
Outline: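 HepG2 cells in MEM with 10% FBS, attached overnight at 37 C, were exposed to compound or DMSO for 1 hr at 37 C, 5% CO2. Blue fluorescence was read at 405/460 nm, with triamterene as reference fluorophore.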

[16] = molecular target: Glucocorticoid receptor (Homo sapiens) (UniProt P04150); assay: qHTS assay to identify small molecule agonists of the glucocorticoid receptor (GR) signaling pathway (AID 720691; active = well fitted activation curve with a large enough effect in the signal ratio in the repeat runs, not every such curve was filed as active; the % refers to the signal ratio); conditions: GR-bla HeLa, beta-lactamase reporter ratio, 18 h; activation: at 62.4 µM (top of the series)
Outline: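 GR-bla HeLa cells (beta-lactamase reporter under glucocorticoid response element) were plated 4 h at 37 C/5% CO2, given compounds in DMSO, and incubated 18 h at 37 C. LiveBLAzer B/G FRET substrate was added for 2 h at room temperature, then fluorescence intensity read.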

[17] = molecular target: Glucocorticoid receptor (Homo sapiens) (UniProt P04150); assay: qHTS assay to identify small molecule antagonists of the glucocorticoid receptor (GR) signaling pathway (AID 720692; active = well fitted inhibition curve with a large enough effect in the signal ratio in the repeat runs, not every such curve was filed as active; the % refers to the signal ratio; note: potency is the fitted concentration of half-maximal effect)
Outline: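 GR-bla HeLa cells (beta-lactamase reporter under glucocorticoid response element) were pre-plated 4 h at 37 C, treated with compounds plus 5 nM dexamethasone (final) for 18 h, then read by LiveBLAzer B/G FRET fluorescence after 2 h.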

[18] = qHTS assay for small molecule agonists of the p53 signaling pathway - cell viability (AID 651633; calls by dose curve; note: nearly all actives have a fitted effect of over 30% in size; note: potency is the fitted concentration of half-maximal effect)
Outline: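 p53RE-bla cells were treated with compound for 16 hours at 37 C. Cytotoxicity was then measured as CellTiter-Glo luminescence after 30 min at room temperature.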

[19] = qHTS assay to test for compound auto fluorescence at 460 nm (blue) in HepG2 cell free culture (AID 720685)
Outline: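 Compound (23 nL) or DMSO pinned into cell-free MEM with 10% FBS; blue fluorescence read at 405/460 nm excitation/emission, expressed as auto-fluorescence equivalency to triamterene.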
Tags give direction and shape of the fitted curve or compound fluorescence and quenching.

Glucocorticoid receptor (Homo sapiens), sequence (P04150 whole entry, looked up): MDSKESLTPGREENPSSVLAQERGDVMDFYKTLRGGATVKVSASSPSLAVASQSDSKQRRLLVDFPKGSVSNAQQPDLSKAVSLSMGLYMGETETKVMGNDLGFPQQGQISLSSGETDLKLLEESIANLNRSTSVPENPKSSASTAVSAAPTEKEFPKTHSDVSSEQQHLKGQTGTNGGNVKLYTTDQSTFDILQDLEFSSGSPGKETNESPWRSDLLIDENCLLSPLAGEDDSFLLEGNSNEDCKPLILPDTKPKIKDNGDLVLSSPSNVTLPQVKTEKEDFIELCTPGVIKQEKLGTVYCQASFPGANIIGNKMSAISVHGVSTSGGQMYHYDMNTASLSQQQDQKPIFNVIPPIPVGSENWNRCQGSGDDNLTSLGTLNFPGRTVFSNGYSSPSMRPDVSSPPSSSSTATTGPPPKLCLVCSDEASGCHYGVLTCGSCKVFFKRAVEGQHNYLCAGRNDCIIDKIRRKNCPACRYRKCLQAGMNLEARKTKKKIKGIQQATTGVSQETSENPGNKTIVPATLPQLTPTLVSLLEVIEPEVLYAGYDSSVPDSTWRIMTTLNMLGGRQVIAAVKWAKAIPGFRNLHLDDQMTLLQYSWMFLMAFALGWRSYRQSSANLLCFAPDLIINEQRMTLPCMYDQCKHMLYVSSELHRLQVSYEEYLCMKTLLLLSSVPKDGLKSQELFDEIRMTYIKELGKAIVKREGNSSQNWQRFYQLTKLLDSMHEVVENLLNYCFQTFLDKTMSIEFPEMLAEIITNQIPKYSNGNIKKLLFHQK

SMILES	Potency [1]	Potency [2]	Potency [3]	Potency [4]	Potency [5]	Potency [6]	Potency [7]	Potency [8]	Potency [9]	Potency [10]	Potency [11]	Potency [12]	Potency [13]	Potency [14]	outcome [15]	Potency [16]	Potency [17]	Potency [18]	outcome [19]
CC1(C)S[C@@H]2[C@H](NC(=O)[C@H](NC(=O)N3CCN(S(C)(=O)=O)C3=O)c3ccccc3)C(=O)N2[C@H]1C(=O)O	inactive	inactive	inactive	inactive	inactive	inactive	inactive	inactive	inactive	inactive	inactive	inactive	inactive	inactive	inactive	inactive	inactive	–	–
C=C[C@]1(C)C[C@@H](OC(=O)CSC(C)(C)CNC(=O)[C@H](N)C(C)C)[C@]2(C)[C@H](C)CC[C@]3(CCC(=O)[C@H]32)[C@@H](C)[C@@H]1O	inactive	–	inactive	–	inactive	inactive	inactive	inactive	inactive	inactive	inactive	inactive	inactive	inactive	inactive	inactive	inactive	inactive	inactive
CC(C)(C)NC(=O)[C@H]1CC[C@H]2[C@@H]3CC=C4C=C(C(=O)O)CC[C@]4(C)[C@H]3CC[C@]12C	inactive	inactive	inactive	–	inactive	inactive	inactive	inactive	inactive	inactive	inactive	inactive	inactive	inactive	inactive	inactive	–	–	inactive
O=C(O)c1c(Cl)c(Cl)c(Cl)c(Cl)c1-c1c2cc(I)c(=O)c(I)c-2oc2c(I)c(O)c(I)cc12	inactive	26.6 µM (active)	inactive	–	11.2 µM (active)	inactive	inactive	11.2 µM [fluorescent] (active)	inactive	inactive	inactive	11.2 µM [fluorescent] (active)	11.2 µM [fluorescent] (active)	inactive	inactive	–	–	–	inactive
COC(=O)C1=C(C)NC(C)=C(C(=O)O[C@H]2CCN(Cc3ccccc3)C2)[C@H]1c1cccc([N+](=O)[O-])c1	inactive	–	inactive	–	inactive	inactive	inactive	inactive	inactive	inactive	inactive	inactive	inactive	inactive	–	inactive	–	inactive	inactive
NCCC(=O)[N-][C@@H](Cc1cnc[nH]1)C(=O)O.[Zn]	inactive	inactive	inactive	inactive	inactive	inactive	inactive	inactive	inactive	inactive	inactive	inactive	inactive	inactive	–	–	–	–	inactive
CCOC(=O)[C@H](CS)NCCN[C@@H](CS)C(=O)OCC	inactive	inactive	inactive	inactive	inactive	inactive	inactive	inactive	inactive	inactive	inactive	inactive	inactive	inactive	inactive	inactive	inactive	–	inactive
Cc1ccc(S(=O)(=O)NC(=O)N[C@@H](C)Cc2ccccc2)cc1	inactive	inactive	inactive	inactive	inactive	inactive	inactive	inactive	inactive	inactive	inactive	inactive	inactive	inactive	inactive	–	–	–	inactive
CC(CN(C)C)CN1c2ccccc2Sc2ccc(C(F)(F)F)cc21 (stereo not drawn)	inactive	inactive	inactive	–	inactive	inactive	inactive	inactive	inactive	inactive	inactive	inactive	inactive	inactive	inactive	inactive	–	–	inactive
CCC[C@@H]1C[C@@H](C(=O)N[C@@H]([C@H]2O[C@H](SC)[C@H](O)[C@@H](O)[C@H]2O)[C@H](C)Cl)N(C)C1	inactive	inactive	inactive	inactive	inactive	inactive	inactive	inactive	inactive	inactive	inactive	inactive	inactive	inactive	inactive	–	–	–	inactive
O=C(O)c1cc(N=Nc2ccc(O)c(C(=O)O)c2)ccc1O	inactive	inactive	inactive	inactive	inactive	inactive	inactive	inactive	inactive	inactive	inactive	inactive	inactive	inactive	inactive	inactive	inactive	–	inactive
CCC(=O)NS(=O)(=O)c1ccc(-c2c(-c3ccccc3)noc2C)cc1	inactive	inactive	inactive	–	inactive	inactive	inactive	inactive	inactive	inactive	inactive	inactive	inactive	inactive	inactive	inactive	inactive	–	inactive
CCCCCCC(=O)O[C@H]1CC[C@H]2[C@@H]3CCc4cc(O)ccc4[C@H]3CC[C@]12C	inactive	inactive	inactive	11.9 µM (active)	inactive	inactive	inactive	inactive	inactive	inactive	inactive	inactive	inactive	inactive	inactive	–	7.56 µM (active)	–	inactive
CCC(=O)OCC(=O)[C@@]1(OC(=O)CC)[C@@H](C)C[C@H]2[C@@H]3CCC4=CC(=O)C=C[C@]4(C)[C@@]3(F)[C@@H](O)C[C@@]21C	inactive	inactive	inactive	23.7 µM (active)	–	inactive	inactive	inactive	inactive	inactive	inactive	inactive	inactive	inactive	inactive	–	–	–	inactive
CCCC1([C@H](O)C/C=C/[C@H]2[C@H](O)CC(=O)[C@@H]2CCCCCCC(=O)OC)CCC1	inactive	–	–	–	inactive	inactive	inactive	inactive	inactive	inactive	inactive	inactive	inactive	inactive	inactive	inactive	–	29.8 µM (active)	inactive
CC[C@]1(O)CC2CN(CCc3c([nH]c4ccccc34)[C@@](C(=O)OC)(c3cc4c(cc3OC)N(C)[C@H]3[C@@](O)(C(N)=O)[C@H](O)[C@]5(CC)C=CCN6CC[C@]43[C@@H]65)C2)C1 (stereo partly drawn)	3.35 µM (active)	0.531 µM (active)	inactive	10.6 µM (active)	inactive	inactive	inactive	inactive	inactive	inactive	inactive	–	inactive	inactive	inactive	inactive	–	–	inactive
C#C[C@]1(O)CC[C@H]2[C@@H]3CCC4=CCCC[C@@H]4[C@H]3C(=C)C[C@@]21CC	inactive	inactive	inactive	21.1 µM (active)	inactive	inactive	inactive	–	inactive	inactive	inactive	inactive	inactive	inactive	inactive	–	–	–	inactive
CCCCCCCCCCCCCCCCOCCOCCOCCOCCOCCOCCOCCOCCOCCOCCOCCOCCOCCOCCOCCOCCOCCOCCOCCOCCO	inactive	–	–	23.7 µM (active)	inactive	inactive	inactive	inactive	inactive	inactive	inactive	inactive	inactive	inactive	inactive	–	–	6.68 µM (active)	inactive
CC1(C)C(\C=C/C=C\C=C/C=C2/N(CCCCS(=O)(=O)O)c3ccc4ccccc4c3C2(C)C)=[N+](CCCCS(=O)(=O)[O-])c2ccc3ccccc3c21	inactive	–	inactive	–	inactive	inactive	inactive	inactive	inactive	inactive	inactive	inactive	–	inactive	inactive	inactive	–	inactive	inactive
CC1=C[C@H](O)CC(C)(C)[C@H]1/C=C/C(C)=C/C=C/C(C)=C/C=C/C=C(C)/C=C/C=C(C)/C=C/C1=C(C)C[C@@H](O)CC1(C)C	inactive	inactive	inactive	–	inactive	inactive	inactive	inactive	inactive	inactive	inactive	inactive	inactive	inactive	inactive	inactive	–	–	inactive
C[C@@H]1CCC2[C@@H](C)[C@@H](O)O[C@@H]3O[C@@]4(C)CC[C@@H]1[C@@]23OO4 (stereo partly drawn)	inactive	13.3 µM (active)	inactive	inactive	inactive	inactive	inactive	inactive	inactive	inactive	inactive	inactive	inactive	inactive	inactive	inactive	inactive	–	–
Cc1cc(O)c2c(c1)O[C@@]1(C)CC[C@H]3C(C)(C)CCCC34CO[C@@H]2[C@H]41 (stereo partly drawn)	inactive	–	–	–	inactive	inactive	inactive	inactive	inactive	inactive	inactive	inactive	inactive	inactive	inactive	–	–	26.6 µM (active)	inactive
CN[C@@H]1[C@@H](O)[C@@H](O[C@@H]2[C@@H](O)[C@H](OC3OC(CN)=CCC3N)[C@@H](N)C[C@H]2N)OC[C@]1(C)O (stereo partly drawn)	inactive	inactive	inactive	inactive	inactive	inactive	inactive	–	inactive	inactive	inactive	inactive	inactive	inactive	inactive	inactive	inactive	–	inactive
CCN(CC)CCOc1ccc(-c2nc3cc(Cl)ccc3s2)cc1	inactive	inactive	inactive	–	inactive	inactive	inactive	inactive	inactive	inactive	inactive	inactive	inactive	inactive	–	inactive	–	–	inactive
CN(C)c1ccc(C(=C2C=CC(=[N+](C)C)C=C2)c2c(O)c(S(=O)(=O)[O-])cc3cc(S(=O)(=O)O)ccc23)cc1	inactive	–	inactive	–	inactive	inactive	inactive	inactive	inactive	inactive	inactive	inactive	inactive	inactive	inactive	inactive	inactive	inactive	inactive
CCC(=O)NCCC1CCc2ccc3c(c21)CCO3 (stereo not drawn)	inactive	inactive	inactive	–	inactive	inactive	inactive	inactive	inactive	inactive	inactive	inactive	inactive	inactive	inactive	inactive	inactive	–	inactive
CCC[C@@]1(CCc2ccccc2)CC(O)=C([C@H](CC)c2cccc(NS(=O)(=O)c3ccc(C(F)(F)F)cn3)c2)C(=O)O1	inactive	inactive	inactive	23.7 µM (active)	inactive	inactive	inactive	inactive	inactive	inactive	inactive	–	inactive	inactive	inactive	inactive	–	–	inactive
